The source of these data is PubChem BioAssay AID1508600 (Functional Genomics Laboratory (NCATS/FGL), 2020).

In all, about 53,000 sequences went through this assay and about 3,700 (7%) were called active. The full list was thinned out, with actives kept by preference. A number with no mark means an inactive call.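 The calls were made as follows: active = gene knockdowns whose robust z-score for IL-1 alpha signal is at least 2 or at most -2, so actives lie on both sides; inactive = the rest.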

This experiment can be described thus: Components of the Cytosolic LPS Sensing Pathway: Gene Identification via Genome-wide siRNA Screen.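 Also: robust z of the log signal after scaling to non-targeting control siRNA wells of the plate.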 The note with it: RAW264.7 macrophages, IL-1a HTRF, actives lie on both sides, screened at 100 nM (by protocol), cells primed 5 h with Pam3CSK4 first. The gist of the method:
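Knockdown: 100 nM siRNA, 48h, RAW264.7. Stimulation: Pam3CSK4 5 h, then LipidA via TransIT-TKO 24 h. Output: supernatant IL-1a HTRF, negative-control-normalized, log robust z-score; viability by CellTiter-Glo.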
(TR-FRET usually uses a lanthanide donor and a delayed reading to cut background.)
In the case of GCUAAACUCGCUCAAUCUGTT against Cd14, the z-score was 0.537.

Turning to GGCUCAAGAAAGUGAAUGATT against Myog, the z-score was -1.14.

On to CCUACUCUCUAGAAAAGGATT against Olfr1006, for which the z-score was -1.76.

On to GGAUGUACUUUGUUAAGGCTT against Tert, for which the z-score is 2.78 (active).

On to CCUUCUAAUUAUCACCAAATT against Arhgap18, for which the z-score is -0.102.

In the case of GGGAGAUUGGAAACAAAAATT against Hsd3b4, the z-score is -0.935.

GAAAAAUCAUGAAGCCAUATT against Olfr203: the z-score was -0.0109.

In the case of GGACAAAAGACACAUGUUGTT against Miip, the z-score is -0.674.

Consider GGACAUUGAGUCAAAAAUCTT against Slc19a2, for which the z-score was -0.966.

As to GAAAAAAUGCCAGCUGUGGTT against Sec61b, the z-score was 0.379.

As for GGGCAUCUCAGAUUUAGCUTT against Cct3, the z-score is -0.0572.

As for GCUACAUACCCAAAUACAUTT against Trpc4ap, the z-score was 2.1 (active).

On to CGGUUAGUCUGUCAGUAUCTT against Xrcc3, for which the z-score is 0.488.

Regarding GGCAGUUAUGAUAAAGAUUTT against Slc25a16, the z-score is -0.896.

Take GCACGUCCUCGAUCUCUGUTT against Extl3: the z-score was -0.705.

Consider CCAGGUUCUCCGAAUCUCUTT against Cpa1, for which the z-score is -0.854.

Consider CGUUGAUGUGUAUUUAAACTT against Vopp1, for which the z-score is 0.704.

Consider GGACAAAAGGCAAUCUACATT against Mettl18, for which the z-score was 2.8 (active).

Consider CGGAUUGUAAAGAACUGCATT against Sfrp1, for which the z-score was -0.0934.

GGGAUAGCUGUCACCUUCUTT against Rad9a: the z-score was -0.742.

Turning to GGAUACUGGCAUGAAAUUGTT against Slc22a2, the z-score was -0.888.

In the case of GGACGAAAUCUUGUCUGAUTT against Atg4b, the z-score was 2.59 (active).

Consider “CCCUCAAAUAACAUCCAGGTT against Sh3d21”, for which the z-score was -1.93.

Turning to GGUUCUGAAAUGCAUGGAGTT against Rnf6, the z-score is 1.76.

For GCCCUUUCGCCUAUGGUUUTT against Tedc1, the z-score is 0.931.

Regarding CCCUCAGUUGGUCACAUGUTT against Mpc1, the z-score is -0.182.

With GGAACUAGCCUUCACUGACTT against Rabggta, the z-score was 0.931.

On to CGGUUGUCUUCCUCUUAGUTT against Fzd5, for which the z-score is -0.52.

For the sequence GGUUCUAAAACUUAACAAGTT against Brf2, the z-score was 2.7 (active).
